In PubChem BioAssay:
Measured potencies and affinities stand elsewhere. Results filed as inconclusive are left out. Calls of active or inactive are those of the source. Unless noted, how the calls were made is not given here.

How the values were obtained:
[1] = cytotoxicity in PAX8-dependent RMG-1 cells, dose response, cell-based, cherry-pick (AID 687029;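 active means signal drop whose fitted half-maximal concentration is at most twice the top valid dose, in every test run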;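 further: cells exposed to compound for 96 hours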)
[2] = cytotoxicity in IOSE-T80 ovarian epithelial cells, dose response, selectivity assay for PAX8 inhibitor project, cell-based, cherry-pick (AID 687032;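 active means fitted half-maximal concentration for viability loss no higher than twice the top valid dose, in every repeat run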;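 further: cells exposed to compound for 96 h before reading; 0% = neutral control wells and -100% = 2 µM mitoxantrone kill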)
[3] = inhibitors of CMV-promoter luciferase reporter, dose response, counter-screen for Pax8 inhibitor project, cell-based, HEK293, luminescence, dry powder (AID 743020;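 active means signal-lowering compounds whose fitted half-maximal concentration is at or below twice the top tested dose in every run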;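 further: HEK293 cells stably expressing the CMV luciferase reporter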)
[4] = IGROV1 ovarian cancer cell cytotoxicity, dose response, PAX8 inhibitor project, plate reader, dry powder samples (AID 743043);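 further: more negative means fewer viable cells or more cytotoxicity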
[5] = NIH:OVCAR-3 ovarian cancer cell cytotoxicity, dose response, PAX8 inhibitor project, plate reader, dry powder samples (AID 743044); settings: max activity: at 35 µM, hits give low values unless noted
[6] = IOSE-T80 ovarian epithelial cell cytotoxicity, dose response, cytotoxicity control for PAX8 inhibitor project, plate reader, dry powder samples (AID 743045);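 further: 0% = neutral control median and -100% = positive control median; more negative values mean more cell killing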
[7] = A2780 ovarian cancer cell cytotoxicity, dose response, cytotoxicity control, plate reader, dry powder samples (AID 743046);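 further: 0% = neutral control wells and -100% = cytotoxic reference compound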
[8] = cytotoxicity in OVCAR8 ovarian cancer cells, dose response, PAX8 project, cell-based, plate reader, dry powder samples (AID 743197)
[9] = non-specific cell cytotoxicity, dose response, cytotoxicity control for PAX8 inhibitor project, plate reader, dry powder samples (AID 743021)
[10] = HepG2 cell cytotoxicity, dose response, cytotoxicity control, plate reader, cherry-pick, antagonist series (AID 743416);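 further: 0% = neutral control wells and -100% = positive control wells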

O=C(Nc1ccc(F)cc1)N1C[C@@H]2N[C@H](C1)C2c1ccc(/C=C/c2ccccc2)cc1 (some centres not stated)
inactive: outcome [1] | outcome [2] | outcome [3] | outcome [4] | max activity [5] -17.6% | outcome [6] | outcome [7]

C[C@@H]1CCCCO[C@H](CN(C)C(=O)NC2CCCCC2)[C@H](C)CN([C@@H](C)CO)C(=O)c2cc(NS(=O)(=O)c3ccc(Cl)cc3)ccc2O1
inactive: outcome [1] | outcome [2] | outcome [3] | outcome [4] | max activity [5] -10.9% [at 0.26 µM, hits give low values] | outcome [6] | outcome [7] | outcome [8]

Cc1ccc(S(=O)(=O)N(C)C[C@H]2Oc3ccc(NS(=O)(=O)c4ccc(F)cc4)cc3CC(=O)N([C@H](C)CO)C[C@H]2C)cc1
inactive: outcome [1] | outcome [2] | outcome [3] | outcome [4] | max activity [5] 12.5% [at 2.1 µM, hits give low values] | outcome [6] | outcome [7] | outcome [8]

C[C@H](CO)N1C[C@H](C)[C@@H](CN(C)Cc2ccc(C(F)(F)F)cc2)Oc2ccc(NS(=O)(=O)c3ccccc3)cc2CC1=O
inactive: outcome [1] | outcome [2] | outcome [3] | outcome [4] | outcome [6]

CN(C)CC(=O)N1CCCCN2[C@H](CO)[C@H](c3ccc(/C=C/c4ccccc4)cc3)[C@H]2C1
inactive: outcome [1] | outcome [2] | outcome [3] | outcome [4] | outcome [6] | outcome [7]

COc1ccc(CN(C)C[C@@H]2OCCCC[C@H](C)Oc3ccc(NS(=O)(=O)c4ccc(C)cc4)cc3C(=O)N([C@H](C)CO)C[C@H]2C)cc1
inactive: outcome [1] | outcome [2] | outcome [3] | outcome [4] | max activity [5] -36% | outcome [6] | outcome [7]

C[C@H](CO)N1C[C@H](C)[C@@H](CN(C)Cc2ccc(-c3ccccc3)cc2)Oc2ccc(NC(=O)C3CC3)cc2CC1=O
inactive: outcome [1] | outcome [2] | outcome [3] | outcome [4] | max activity [5] 42.3% [at 2.1 µM, hits give low values] | outcome [6] | outcome [7] | outcome [8]

Cc1cccc(-c2ccc([C@H]3[C@H]4CN(S(=O)(=O)c5cccc(C)c5)CCCCN4[C@H]3CO)cc2)c1
inactive: outcome [1] | outcome [2] | outcome [3] | outcome [4] | outcome [6] | outcome [7]

COc1ccc(-c2csc3ncnc(Sc4nnnn4C)c23)cc1
inactive: outcome [1] | outcome [2] | outcome [3] | outcome [9] | outcome [10]

COc1cccc(C#Cc2ccc([C@@H]3[C@@H](C#N)N(C(=O)C4CCCCC4)[C@H]3CO)cc2)c1
inactive: outcome [1] | outcome [2] | outcome [3] | outcome [4] | max activity [5] 22.8% [at 1 µM, hits give low values] | outcome [6] | outcome [7]

C[C@H](CO)N1C[C@H](C)[C@@H](CN(C)C(=O)Cc2ccccc2)OCCCC[C@H](C)Oc2ccc(NC(=O)Nc3ccc(C(F)(F)F)cc3)cc2C1=O
inactive: outcome [1] | outcome [2] | outcome [3] | outcome [4] | max activity [5] 1.93% [at 8 µM, hits give low values] | outcome [6] | outcome [7]

O=C(C[C@@H]1CC[C@H]2[C@@H](COC[C@@H](O)CN2Cc2cccc(F)c2)O1)NCC1CCCCC1
inactive: outcome [1] | outcome [2] | outcome [3] | outcome [4] | max activity [5] 45.7% [at 8 µM, hits give low values] | outcome [6] | outcome [7] | outcome [8]

C[C@@H]1CCCCO[C@@H](CN(C)C(=O)c2ccccc2)[C@@H](C)CN([C@@H](C)CO)C(=O)c2cc(NC(=O)Nc3ccc(C(F)(F)F)cc3)ccc2O1
inactive: outcome [1] | outcome [2] | outcome [3] | outcome [4] | outcome [6] | outcome [7]

COc1ccc(NC(=O)Nc2ccc3c(c2)C(=O)N([C@@H](C)CO)C[C@@H](C)[C@H](CN(C)Cc2ccc(C(F)(F)F)cc2)O3)cc1
inactive: outcome [1] | outcome [2] | outcome [3] | outcome [4] | max activity [5] 30.5% [at 30 µM, hits give low values] | outcome [6] | outcome [7] | outcome [8]

C[C@@H]1CN([C@H](C)CO)C(=O)c2cc(NC(=O)Nc3ccc(C(F)(F)F)cc3)ccc2O[C@@H](C)CCCCO[C@@H]1CN(C)C(=O)NC1CCCCC1
inactive: outcome [1] | outcome [2] | outcome [3] | outcome [4] | outcome [6] | outcome [7] | outcome [8]

Cn1nnnc1Sc1ncnc2scc(-c3ccc4c(c3)OCO4)c12
inactive: outcome [1] | outcome [2] | outcome [3] | outcome [9] | outcome [10]

C[C@@H]1CN([C@@H](C)CO)C(=O)c2cc(NC(=O)Nc3ccc(F)cc3)ccc2O[C@@H](C)CCCCO[C@H]1CN(C)Cc1ccc(C(F)(F)F)cc1
inactive: outcome [1] | outcome [2] | outcome [3] | outcome [4] | outcome [6]

COc1ccccc1C#Cc1ccc2c(c1)O[C@H](CN(C)Cc1ccncc1)[C@@H](C)CN([C@@H](C)CO)S2(=O)=O
inactive: outcome [1] | outcome [2] | outcome [3] | outcome [4] | outcome [6] | outcome [7] | outcome [8]

CCCNC(=O)Nc1ccc2c(c1)OC[C@@H](C)N(Cc1ccc(-c3ccccn3)cc1)C[C@@H](C)[C@H](OC)CN(C)C2=O
inactive: outcome [1] | outcome [2] | outcome [3] | outcome [4] | max activity [5] 19.6% [at 1 µM, hits give low values] | outcome [6] | outcome [7] | outcome [8]

C[C@@H]1CN([C@H](C)CO)C(=O)CCCn2nncc2CO[C@H]1CN(C)Cc1ccc(Oc2ccccc2)cc1
inactive: outcome [1] | outcome [2] | outcome [3] | outcome [4] | max activity [5] 10.8% [at 4.2 µM, hits give low values] | outcome [6] | outcome [7] | outcome [8]

C[C@H](CO)N1C[C@H](C)[C@H](CN(C)Cc2ccccc2)OCCCC[C@H](C)Oc2ccc(NC(=O)Nc3ccc(C(F)(F)F)cc3)cc2C1=O
inactive: outcome [1] | outcome [2] | outcome [3] | outcome [9] | outcome [8]

C[C@@H]1CN([C@H](C)CO)C(=O)c2cc(NC(=O)Nc3ccc(C(F)(F)F)cc3)ccc2O[C@@H](C)CCCCO[C@@H]1CN(C)Cc1ccncc1
inactive: outcome [1] | outcome [2] | outcome [3] | outcome [9] | outcome [8]

C[C@H](CO)N1C[C@H](C)[C@H](CN(C)S(=O)(=O)c2ccc(Cl)cc2)Oc2c(NC(=O)Nc3ccc(F)cc3)cccc2C1=O
inactive: outcome [1] | outcome [2] | outcome [3] | outcome [4] | outcome [6] | outcome [7]

COc1ccccc1C#Cc1ccc2c(c1)O[C@@H](CN(C)Cc1cccnc1)[C@H](C)CN([C@H](C)CO)S2(=O)=O
inactive: outcome [1] | outcome [2] | outcome [3] | outcome [4] | max activity [5] 17.1% | outcome [6] | outcome [7]

COc1ccc(S(=O)(=O)Nc2ccc3c(c2)CC(=O)N([C@@H](C)CO)C[C@H](C)[C@@H](CN(C)Cc2ccc(C(F)(F)F)cc2)O3)cc1
inactive: outcome [1] | outcome [2] | outcome [3] | outcome [4] | outcome [6] | outcome [7] | outcome [8]

COc1cccc(C#Cc2ccc([C@H]3[C@@H](CO)N(C(=O)C4CCCC4)[C@H]3C#N)cc2)c1
inactive: outcome [1] | outcome [2] | outcome [3] | outcome [9] | outcome [7] | outcome [8]

N#C[C@H]1[C@@H](c2ccc(C#Cc3ccccc3F)cc2)[C@@H](CO)N1C(=O)C1CCCCC1
inactive: outcome [1] | outcome [2] | outcome [3] | outcome [4] | outcome [6] | outcome [8]

COc1ccc(NC(=O)N2C[C@@H]3N[C@H](C2)[C@@H]3c2ccc(-c3ccc(OC)cc3)cc2)cc1
inactive: outcome [1] | outcome [2] | outcome [3] | outcome [7]

COc1ccc(NC(=O)N2CC(=O)N3[C@@H](CO)[C@@H](c4ccc(/C=C/c5ccccc5)cc4)[C@@H]3C2)cc1
inactive: outcome [1] | outcome [2] | outcome [3] | max activity [5] 30.3% [at 16 µM, hits give low values] | outcome [6] | outcome [7]

C[C@H](CO)N1C[C@H](C)[C@@H](CN(C)S(=O)(=O)c2ccc(Cl)cc2)OCCCC[C@H](C)Oc2ccc(NS(=O)(=O)c3ccccc3)cc2C1=O
inactive: outcome [1] | outcome [2] | outcome [3] | outcome [4] | outcome [7] | outcome [8]

O=C(C[C@H]1CC[C@H]2[C@@H](COC[C@@H](O)CN2S(=O)(=O)c2cccc(Cl)c2)O1)Nc1ccc(-c2ccccc2)cc1
inactive: outcome [1] | outcome [2] | outcome [3] | outcome [6] | outcome [7]

O=C(Nc1ccc(F)cc1)N1C[C@@H]2N[C@H](C1)C2c1ccc(-c2ccccc2F)cc1 (some centres not stated)
inactive: outcome [1] | outcome [2] | outcome [3] | outcome [6] | outcome [7]

COc1ccc(-c2ccc(C3[C@@H]4CN(Cc5cc(OC)cc(OC)c5)C[C@H]3N4)cc2)cc1 (some centres not stated)
inactive: outcome [1] | outcome [2] | outcome [3] | max activity [5] -15.8% [at 16 µM, hits give low values] | activity change, negative = cytotoxicity [6] 6.64% [at 8 µM] | outcome [7]

Fc1cccc(CN2C[C@@H]3N[C@H](C2)[C@@H]3c2ccc(-c3cccc(F)c3)cc2)c1
inactive: outcome [1] | outcome [2] | outcome [3] | outcome [4] | outcome [7]

C[C@@H]1CN([C@@H](C)CO)C(=O)Cc2cc(NS(=O)(=O)c3ccc(Cl)cc3)ccc2O[C@@H]1CN(C)CC1CCCCC1
inactive: outcome [1] | outcome [2] | outcome [3] | outcome [6] | outcome [7] | outcome [8]

COc1ccc(-c2ccc3c(c2)[C@H]2[C@H](CCN2S(=O)(=O)c2ccc(F)cc2)[C@H](CO)N3C)cc1
inactive: outcome [1] | outcome [2] | outcome [3] | outcome [6] | outcome [7]

O=C(Nc1cccc(F)c1)N1CCCCN2[C@H](CO)[C@@H](c3ccc(-c4ccccc4F)cc3)[C@H]2C1
inactive: outcome [1] | outcome [2] | outcome [3] | outcome [6] | outcome [7] | outcome [8]

C[C@H](CO)N1C[C@H](C)[C@@H](CN(C)S(=O)(=O)c2ccc(Cl)cc2)OCCCC[C@H](C)Oc2ccc(NS(=O)(=O)c3cccs3)cc2C1=O
inactive: outcome [1] | outcome [2] | outcome [3] | outcome [4] | outcome [7]
